# SARS PLpro yeast – blocks SARS-CoV papain-like protease in a yeast assay. S. cerevisiae expressing SARS-CoV PLpro, growth rescue. Potency, µM (highest dose often 32.9 µM), for the others: at the top dose activity, positive = growth rescue, usual class: activators. actives 0.19% (n = 330,000). AID 485353; calls by dose curve; further: potency means the concentration at half of the fitted maximal effect; 0% is about no effect; nearly all actives have a fitted effect of over 55% in size
# Shiga inhibitor – blocks Shiga toxin action in Vero cells; inhibition, % at 38.7 µM; Vero cells, Shiga toxin protein synthesis inhibition reporter; actives 9.2% (n = 290,000); AID 2315; in the data active means inhibition mostly above about 28%, no sharp cut-off; inactive means mostly below about 43%; further: 0% is about no effect
# AMA1-RON2 inh – inhibitors of Plasmodium falciparum AMA1-RON2 interaction | AlphaScreen AMA1-biotinylated RON2 peptide binding | AID 720542 | actives 0.2% (n = 360,000) | Potency, µM (top dose mostly 58.2 µM), for the others: at the top dose activity change, negative = inhibition, actives largely listed as inhibitors;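 further: potency means the concentration at half of the fitted maximal effect; 0% = vehicle wells and -100% = peptide control; nearly all actives have a fitted effect of over 45% in size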
#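 AMA1 (3D7) with his tag at 25 nM final met compounds first, then biotinylated RON2 peptide at 25 nM; detection used donor plus acceptor beads, 10 µg/mL apiece, read by AlphaScreen after 30 min at room temperature.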
# AmpC inh detg – blocks E. coli AmpC beta-lactamase in detergent assay | P00811 | AmpC hydrolysis of nitrocefin, absorbance 480 nm, 0.01% Triton | Potency, µM (series often up to 114 µM), without a hit: at the highest dose activity change, negative = inhibition, usual class: inhibitors | actives 0.041% (n = 370,000);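 further: potency means the concentration at half of the fitted maximal effect; 0% = no-compound wells and -100% = no-enzyme wells; nearly all actives have a fitted effect of over 25% in size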
# Target sequence (P00811 whole entry, looked up): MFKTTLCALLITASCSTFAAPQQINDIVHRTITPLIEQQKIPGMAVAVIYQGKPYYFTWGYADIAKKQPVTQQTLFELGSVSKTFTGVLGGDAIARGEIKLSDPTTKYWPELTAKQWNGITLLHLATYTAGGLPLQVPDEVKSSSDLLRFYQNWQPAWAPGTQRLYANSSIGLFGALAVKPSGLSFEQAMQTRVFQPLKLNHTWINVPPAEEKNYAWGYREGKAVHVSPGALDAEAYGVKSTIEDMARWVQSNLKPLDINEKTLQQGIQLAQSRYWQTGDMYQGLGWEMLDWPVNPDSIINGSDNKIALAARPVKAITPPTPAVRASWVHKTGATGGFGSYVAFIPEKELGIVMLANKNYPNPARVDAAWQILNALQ
#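 AmpC (5.3 nM in the dispensed reagent) in 20 mM phosphate pH 7.0 with 0.01% (detergent screen) or 0.0001% Triton X-100 was preincubated with compounds for 15 min at room temperature. Nitrocefin was then added from an 800 uM solution, and hydrolysis was followed at 480 nm.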
# CHX counter – counter-screen hit for Shiga toxin inhibitors, cycloheximide | cell reporter, cycloheximide protein synthesis inhibition counterscreen | max response, % | actives 12% (n = 300,000) | AID 2314; in the data active means max response mostly above about 13%, no sharp cut-off; inactive means mostly below about 14%; further: read at 38.3 µM for the half of the compounds with a filed dose; 0% is about no effect
# AmpC inh no detg – inhibitors of E. coli AmpC beta-lactamase without detergent | AmpC nitrocefin hydrolysis, absorbance 480 nm, 0.0001% Triton | Potency, µM (top dose mostly 57.1 µM), for inactives: top-dose activity change, negative = inhibition, hits mostly inhibitors | actives 0.52% (n = 330,000) | AID 485341;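 further: potency means the concentration at half of the fitted maximal effect; plate controls were no compound for no effect and no enzyme for full effect; nearly all actives have a fitted effect of over 20% in size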
#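 20 mM phosphate pH 7.0 + 0.01% (detergent screen) or 0.0001% Triton X-100; 5.3 nM AmpC reagent; cpd preinc 15 min RT; nitrocefin (800 uM stock) to start; A480 q20 s × 4 min; Activity was normalised to no-enzyme and no-compound control wells.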
# The depositor's hits bear a star; ? = inconclusive; / = no result given; + = active, no number; [ ] = another dose, or the depositor's remark. The entries come from a sample that favours hits as a whole. Unless noted, the call rests on the fitted dose curve; in most records, active means well fitted curve in the direction sought with a large enough effect; inconclusive means small, poorly fitted or top-dose-only effect, or another doubt; inactive means no such curve, though single readings can be large; an effect the other way counts as inactive or inconclusive.
SMILES,SARS PLpro yeast,Shiga inhibitor,AMA1-RON2 inh,AmpC inh detg,CHX counter,AmpC inh no detg
O=C(O)c1ccccc1C(=O)Nc1ccc(Nc2ccc([N+](=O)[O-])cc2[N+](=O)[O-])cc1,1.4%,-13.0,-26.4%,1.9%,8.1,-25.2%
C=CCC[C@@H](Cc1ccc(F)cc1)C(=O)OCCNC(=O)[C@@H](CC=C)CC(=O)N(CCO)Cc1ccccc1,-2.4%,/,-0.5%,/,/,307.8%
CCCCn1nnc(NC(=O)c2ccc(-c3ccccc3[N+](=O)[O-])o2)n1,-1.0%,49.5*,-6.6%,?,27.5*,-1.2%[2.29 µM]
Cc1cc(OCCn2cc(/C(N)=N/O)c3ccccc32)ccc1Cl,-8.0%,4.0,-7.4%,?,-0.5,15.8µM*
O=C(/C=C/c1ccc(O)cc1)c1ccc(O)cc1O,-14.0%,33.9,-17.2%,?,29.2*,-10.7%
O=C(COc1ccc2ccc(=O)oc2c1)c1ccccc1,1.0%,31.3,8.0%,-6.0%,22.8*,-22.3%
COc1cc(/C=N/NC(=O)CN2CC(c3ccccc3)CC2=O)ccc1OC(=O)N(C)C (configuration not stated),0.8%,11.5,35.7%,-2.0%,-2.9,96.7%
CN(C(=O)c1ccco1)c1nc(-c2ccc(Cl)cc2)cs1,0.9%,22.5,-0.5%,?,25.3*,-20.3%
COCC(=O)N1CCc2ccc(NC(=O)c3ccc(C(F)(F)F)cc3)cc2C1,/,/,2.9%,/,/,/
Cc1cc(NC(=O)C(=O)c2cn(C)c3ccccc23)no1,-0.5%,42.4,-8.6%,0.7%,18.4*,-3.6%
COCC(C)n1c(C)cc(C(=O)CSc2ncccn2)c1C (configuration not stated),-0.3%,71.6*,0.8%,?,36.4*,-11.6%
COc1ccc(CC(=O)N[C@@H]2c3ccccc3CC[C@@H]2OCc2ccccc2)cc1,?,/,3.2%,/,/,-27.9%
C/C(=N\NC(=O)c1nc2ccccn2c1C)c1ccco1,-7.7%,61.9*,1.2%,0.8%,27.2*,-5.4%
O=c1c2ccccc2ncn1CCOc1ccccc1[N+](=O)[O-],-0.1%,37.2,-6.7%,0.4%,25.8*,-8.4%
O=C(Nc1ccccc1F)c1ccc(CN2CCc3ccccc3C2)cc1,-6.9%,27.0,-3.8%,-0.1%,19.6*,-39.5%
O=S(=O)(CCn1cccc1)CCn1cccc1,6.3%,-3.1,22.1%,?,1.0,3.6%
Cc1ccc(S(=O)(=O)NC(CC(=O)N2CCOCC2)c2ccco2)cc1 (configuration not stated),2.8%,23.9,-1.5%,4.8%,2.2,0.141µM*
CCOC(=O)C/C(=N\Nc1ncnc2ccccc12)c1ccccc1,-1.6%,86.7*,64.4%,4.3%,35.2*,4.3%
COc1ccc(C(=O)CCS(=O)(=O)c2ccc(C)cc2)cc1OC,-12.2%,-11.0,-4.1%,3.9%,-3.2,1.3%
Cc1occc1C(=O)N/N=C/C=C\c1ccccc1[N+](=O)[O-],-0.2%,69.6*,23.5%,-7.5%,30.4*,-35.3%
COC(=O)c1ccc(CSc2nccn2C)cc1,-7.7%,64.7*,-3.7%,-0.1%,52.4*,-12.3%
O=C(Nc1ccc(Br)cc1)c1cc2ccccn2n1,-6.5%,63.6*,-15.2%,-8.5%,44.2*,-24.9%
CCCOc1cccc(C(=O)NC(=S)Nc2ccccc2)c1,28.1%,18.3,46.1%,-0.3%,5.1,-46.9%
COc1ccccc1NNC(=O)c1cc(C(C)(C)C)nn1Cc1ccccc1,-0.5%,60.5*,-3.8%,-1.6%,29.8*,-4.2%
Cc1cc(C)cc(C(O)c2ncc(-c3ccc(Cl)cc3)[nH]2)c1 (configuration not stated),/,/,-5.0%,/,/,/
SMILES,SARS PLpro yeast,Shiga inhibitor,AMA1-RON2 inh,AmpC inh detg,CHX counter,AmpC inh no detg
CCOC(=O)c1cnc2c(-c3ccccc3)cnn2c1C,0.2%,91.2*,-1.1%,-5.0%,39.1*,-29.8%
CCN(CC)c1ccc([N+](=O)[O-])cc1/C=N/NC(=O)CC#N,9.1%,26.7,17.9%,-5.3%,-1.2,-53.2%
CC(=O)Nc1cccc(NC(=O)CSc2nccn2C2CCCC2)c1,/,/,/,7.3%,/,/
Cc1ccccc1Cn1c(=O)n(Cc2ccco2)c(=O)c2sc3ccccc3c21,/,/,/,6.0%,/,/
CCOC(=O)c1cnc2oc3ccccc3n2c1=O,/,/,-13.1%,-2.9%,57.6*,2.9%
COc1cccc(OCCCn2cc(/C=C3/C(=N)N4C=C(C)SC4=NC3=O)c3ccccc32)c1,6.4%,50.5*,22.5%,-4.0%,19.1*,-23.5%
Cc1occc1C(=O)Nc1cccc(/C=C/C(=O)O)c1,/,/,0.0%,/,/,/
COC(=O)c1ccc(-c2ccc(/C=N/N3C(=O)C4C5C=CC(CC5)C4C3=O)o2)cc1 (configuration not stated),-1.3%,36.6,-1.1%,-3.7%,34.5*,-10.2%
CC1(C)CCCN(Cc2c(O)ccc3c(=O)c(-c4nc5ccccc5s4)c(N)oc23)C1,-0.7%,77.0*,51.9%,0.3%,32.9*,-44.3%
O=C(O)Cn1ncc2ccccc2c1=O,-0.8%,-11.3,9.1%,1.7%,2.0,4.3%
COc1ccc2c(c1)OC[C@H]1[C@H]2N2C(=O)CN(C)C(=O)[C@@]2(C)[C@H]1c1ccccc1,0.0%,/,26.9%,1.0%,/,88.9%
CCOC(=O)Oc1ccc2c(=O)c(Oc3cc(C)cc(C)c3)coc2c1,-37.5%,-17.5,-4.1%,-0.8%,1.3,-15.2%
Cc1ccc(NC(=O)C2CCN(C(=O)[C@@H]3Cc4ccccc4CN3)CC2)cc1,-0.7%,63.1*,11.4%,-4.2%,24.4*,-13.3%
CC(=O)c1cn(CCOc2ccccc2C)c2ccccc12,0.4%,13.0,4.8%,?,-2.3,27.1%
CCNc1cc(=O)n(C)c(=O)n1C,-1.0%,28.2,12.6%,?,-3.5,-14.9%
CCC(C(=O)NC1CCCC1)N(C(=O)Cn1nnc(-c2ccc(OC)c(OC)c2)n1)c1cccc(O)c1 (configuration not stated),0.0%,17.7,-10.7%,?,-4.5,49.5%
O=C(Nc1ccc(Cl)c(Cl)c1)Oc1ccc(NC(=O)c2ccco2)cc1,-35.4%,23.0,-9.4%,2.0%,22.0*,-40.9%
Cc1nc2cc(C(=O)O)ccc2n1C1CCCCC1,-2.7%,1.1,-10.9%,-9.4%,1.3,-9.1%
COc1cccc(C2=NOC(C(=O)Nc3cc(C)on3)C2)c1OC (configuration not stated),-0.3%,52.6,8.2%,-4.8%,14.3*,-8.4%
COc1ccccc1NC(=O)COC(=O)c1ccc2c(=O)n3c(nc2c1)CCC3,/,/,7.0%,/,/,/
CCCNC(=O)c1noc2c1CCc1ccccc1-2,-11.3%,64.0*,5.9%,-0.7%,41.7*,-5.4%
Cc1cccc(N(C(=O)C(F)(F)F)C(C(=O)NC2CCCCC2)c2cccs2)c1 (configuration not stated),-0.7%,-6.2,12.4%,-9.3%,-1.9,-11.5%

# Screens as filed in PubChem BioAssay.
